The source of these data is PubChem BioAssay AID1053175 (ICCB-Longwood Screening Facility, Harvard Medical School, 2014).

The whole screen tested about 330,000 compounds, of which about 700 (0.21%) were called active.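 How the source made its calls: active means OD600 absorbance below the run mean of sample wells minus 3.6 SD, in any replicate (cut at about 0.56 in these data); inactive means the rest.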 Many of the other results were omitted from the sample, so actives are more common in it than they were.

The nature of the experiment: E. coli growth inhibition, primary screen, OD600 (AID 1053175). To be noted: Escherichia coli growth, OD600, 23 h; stronger effect = lower value.
As to `CCCCCCCCCCCCn1ccc(=N)cc1`, the OD600 absorbance is 0.07 (active).

With `COC(=O)C1=C(c2ccc(OC(F)(F)F)cc2)CC2CCC1N2C(=O)NC1CC1` (stereo not given), the OD600 absorbance is 0.688 (inactive).

Take `COc1ccc(-n2c(C=C3C(=O)Nc4ccccc43)nc3ccccc3c2=O)cc1`: the OD600 absorbance is 0.706 (inactive).

As to `O=C1NC(=O)N(c2ccccc2)C(=O)/C1=C/c1ccc([N+](=O)[O-])s1`, the OD600 absorbance is 0.531 (inactive).

Take `CN1CCN(N=Cc2c[nH]c3ccccc23)CC1`: the OD600 absorbance is 0.702 (inactive).

Take `COc1ccc(N2C(=O)/C(=C/c3ccco3)C(=O)NC2=S)cc1`: the OD600 absorbance was 0.67 (inactive).

With `Cc1ccc(-n2c(-c3ccc([N+](=O)[O-])cc3)nc3ccccc3c2=O)cc1`, the OD600 absorbance was 0.718 (inactive).

In the case of `CC12CCC3C(CCC4CC(=NO)CCC43C)C1CCC2O` (stereo not given), the OD600 absorbance is 0.701 (inactive).

On to `Nc1nonc1C(=O)NN=Cc1ccc([N+](=O)[O-])o1`, for which the OD600 absorbance was 0.449 (active).

In the case of `C[C@]12CCC3c4ccc(O)c(O)c4CCC3C1CCC2O` (stereo not given in full), the OD600 absorbance is 0.667 (inactive).

With `O=[N+]([O-])c1cnc2ccc3ccccc3c2c1`, the OD600 absorbance was 0.447 (active).

Take `COCCNC(=O)N1C2CCC1C(C(=O)OC)=C(c1ccc(OC(F)(F)F)cc1)C2` (stereo not given): the OD600 absorbance was 0.679 (inactive).

In the case of `CCN(CC)c1ccc([N+](=O)[O-])c2cccnc12`, the OD600 absorbance is 0.662 (inactive).

Consider `COc1cccc(N2C(=O)NC(=O)/C(=C\c3ccc([N+](=O)[O-])s3)C2=O)c1`, for which the OD600 absorbance was 0.482 (active).

As for `CNC(=O)Nc1ccc(C(=O)NN=CC23CC[C@@H](O)CC2(O)CC[C@@H]2[C@@H]3CCC3(C)C(C4=CC(=O)OC4)CCC23O)cc1` (stereo not given in full), the OD600 absorbance is 0.72 (inactive).

On to `Oc1ccc(C=NNP(=S)(c2ccccc2)c2ccccc2)cc1O`, for which the OD600 absorbance was 0.685 (inactive).

As to `C=C1C(=O)OC2CC(C)C3C=CC(=O)[C@@]3(C)C(O)C12` (stereo not given in full), the OD600 absorbance is 0.625 (inactive).

`COC(=O)C1=C(c2cccc(OC)c2OC)CC2CCC1N2C(=O)N1CCOCC1` (stereo not given): the OD600 absorbance is 0.685 (inactive).

For `COC(=O)C1=C(c2ccc(F)cc2OCc2ccccc2)CC2CCC1N2C(=O)NCc1ccco1` (stereo not given), the OD600 absorbance is 0.626 (inactive).

In the case of `COC(=O)C1=C(c2ccc(S(C)(=O)=O)cc2)CC2CCC1N2C(=O)NCc1ccc(F)cc1` (stereo not given), the OD600 absorbance was 0.701 (inactive).
